Sampled rows, rich in hits. Any-hit rate of the full collection: about 1.3%.
B2AR ag – human beta-2 adrenergic receptor agonism by FAP | P07550 | Am2.2-beta2AR cells, FAP receptor internalization, flow cytometry | response, % (test concentration not listed) | 340,000 tested, 0.43% active | AID 504454;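 active means response above a set limit, near 3 SD of response in nonfluorescent compounds, cut at about 42% in these data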
VLA-4 inh – inhibition in a human VLA-4 binding assay; inhibition, % (about 7 µM as worked out from the volumes in the protocol); VLA-4 expressing cells, ligand binding flow cytometry; P13612; 330,000 tested, 0.2% active; in the data active means inhibition above about 50%
Bfl-1 A1 inh – inhibitors of the anti-apoptotic protein A1, read as caspase activation; MEF A1-2A-BIM cells, Caspase-Glo 3/7 luminescence, 3 h; percent of clofoctol response, vehicle zero; 330,000 tested, 0.066% active; caspase activation, % (no concentration beside the values);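 active means over half of replicate activation scores above 10%, or exactly half above 10 with the replicate mean above 10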
GRK2 aptamer HTS – blocks RNA aptamer binding to human GRK2 | bead flow cytometry, FAM-aptamer displacement from GRK2 | 330,000 tested, 0.59% active | inhibition of aptamer binding, % at 10 µM | P25098;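 active means inhibition of aptamer binding above 40%, roughly 3 SD of noise, on plates passing a quality check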;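 further: median bead fluorescence of bound FAM aptamer so fluorescent compounds give negative values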
NTR1 ag – NTR1 (human) agonism; NTR1-U2OS beta-arrestin-GFP spot imaging, agonist mode; activation, % at 20 µM; 330,000 tested, 0.17% active;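 active means activation at or above 40% of the spot to cytoplasm intensity ratio, with at least 20 cells analyzed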
GRK2 CP1 – human GRK2 inhibition confirmation, cherry pick 1 | shares compounds with GRK2 aptamer HTS | bead-bound GRK2, FAM-aptamer displacement, flow cytometry | aptamer displacement, % at 10 µM | 2,000 tested, 4% active;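 active means aptamer displacement above 40%, near three times the noise of non-fluorescent compounds, on plates passing quality checks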;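 further: negative values mostly reflect intrinsic compound fluorescence rather than true enhancement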
Aptamer quench 1 – fluorescent aptamer quenching in GRK2 counter-screen dose response | shares compounds with GRK2 aptamer HTS | Fluorescent RNA aptamer beads, flow cytometry; hits give high values | fluorescence change (kMESF span), kMESF (no concentration beside the values) | 110 tested, under 10 active | AID 504521;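 active means compounds whose bead fluorescence drops by more than 37 kMESF across the dose range, marking them as dye quenchers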
Aptamer quench SP – counter-screen for GRK2 aptamer inhibitors: fluorescent aptamer quenchers; shares compounds with GRK2 aptamer HTS; fluorescence response (% of DMSO), % at 10 µM; Carboxyfluorescein RNA aptamer on beads, flow cytometry quenching; hits give low values; 2,000 tested, under 10 active;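 active means compounds that quench the bead-bound fluorescent RNA probe, cutting fluorescence to under half of the solvent control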;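 further: counterscreen run without GRK2 so only probe quenching by compound is measured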
FAM quench DR – aptamer fluorescence quenching in GRK2 powder counter-screen | shares compounds with GRK2 aptamer HTS | Bead-bound FAM RNA aptamer fluorescence quenching, flow cytometry; hits give low values | fluorescence ratio to DMSO, % at 11.1 µM | 35 tested, under 10 active;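 active means compounds that dim the fluorescent label, raw bead signal shifting by over 33 units between lowest and highest dose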
Each line names hits and unclear results; the compound was inactive in the other large screens (follow-up assays come after a bar, where shown).

C=CCN1C(=O)c2ccc(C(=O)N(CCC)CC(=O)Nc3ccccc3C)cc2C1=O	GRK2 aptamer HTS 99.0 | GRK2 CP1 inactive | Aptamer quench SP inactive
O=C(C[n+]1cc(Br)cc2ccccc21)c1ccccc1	GRK2 aptamer HTS 45.0 | GRK2 CP1 inactive | Aptamer quench SP inactive
CC(=O)CC1(OC(C)=O)C(=O)N(C)c2ccccc21 (stereo unspecified)	none
CC(=O)OCC1=C(C(=O)O)N2C(=O)C(NC(=O)Cn3nc(C(F)F)c(Cl)c3C)C2SC1 (stereo unspecified)	none | GRK2 CP1 inactive | Aptamer quench SP inactive
COC(=O)C1=C(C)N(Cc2ccccc2)C(=NCCc2cccnc2)N[C@H]1c1ccccc1	none
CCOc1ccc(Cl)cc1CSc1n[nH]c(CC)n1	GRK2 aptamer HTS 61.0 | GRK2 CP1 inactive | Aptamer quench SP inactive
O=C(Cc1ccccc1Cl)c1ccccc1	none (no result: VLA-4 inh, Bfl-1 A1 inh, GRK2 aptamer HTS, NTR1 ag)
CCN1/C(=C/c2ccc3cccc(C)c3[n+]2CC)Sc2ccccc21	GRK2 aptamer HTS 91.0 (no result: VLA-4 inh) | GRK2 CP1 68.8 | Aptamer quench 1 inactive | Aptamer quench SP inactive
O=C(NCCCNC(=O)c1c(Cl)cccc1Cl)c1c(Cl)cccc1Cl	none
COc1ccc(NC(=O)Nc2cc(C)ccc2OC)cc1	none
O=C(O)CCCN1C(=O)/C(=C\c2ccco2)SC1=S	none (no result: VLA-4 inh, Bfl-1 A1 inh, GRK2 aptamer HTS, NTR1 ag)
Cc1cccc(N2CCN(C(=O)CCS(=O)(=O)c3ccc(Br)cc3)CC2C)c1 (stereo unspecified)	GRK2 aptamer HTS 78.0 | GRK2 CP1 57.2 | Aptamer quench 1 inactive | Aptamer quench SP inactive | FAM quench DR inactive
O=[N+]([O-])c1ccc(N/N=C/c2cn(-c3ccccc3)nc2-c2ccccc2)cc1	none
O=C1/C(=C\c2ccc(-c3ccccc3Cl)o2)SC(=S)N1CC1CCCO1 (stereo unspecified)	GRK2 aptamer HTS 51 | GRK2 CP1 inactive | Aptamer quench SP inactive
COc1ccc(C(=O)c2c3ccc(OC)cc3[n+]([O-])n2Cc2ccc(C(N)=O)cc2)cc1	none
CCC(C)NC(=O)CNC(=O)c1nn(-c2ccc(OC)cc2OC)c(=O)c2ccccc12 (stereo unspecified)	none | GRK2 CP1 inactive | Aptamer quench SP inactive
CCC(C(=O)NCC1CCCO1)N(Cc1ccc(F)cc1)C(=O)CNS(=O)(=O)c1ccccc1 (stereo unspecified)	GRK2 aptamer HTS 78 | GRK2 CP1 inactive | Aptamer quench SP inactive
COc1cccc(CN2CC(C(=O)N3CCN(c4ccc(Cl)cc4)CC3)CCC2=O)c1 (stereo unspecified)	none
CC(=O)N1CCCc2cc(S(=O)(=O)CCC(=O)N3CCN(c4cccc(C)c4)C(C)C3)ccc21 (stereo unspecified)	none | GRK2 CP1 inactive | Aptamer quench 1 inactive | Aptamer quench SP inactive
COc1cc(/C=N/n2nnnc2N)cc(Cl)c1OC	none
CCOC(=O)N1CCN(C(=O)CSc2ccc3nnc(-c4ccncc4)n3n2)CC1	none
COc1cc([N+](=O)[O-])cc2sc(NC(C)=O)nc12	GRK2 aptamer HTS 66 | GRK2 CP1 inactive | Aptamer quench SP inactive
O=C(NCc1ccc(Cl)cc1)C(=O)c1cn(CC(=O)N2CCOCC2)c2ccccc12	GRK2 aptamer HTS 45 | GRK2 CP1 inactive | Aptamer quench SP inactive
CO/N=C/c1ccc(Sc2ccc(C)cc2)c([N+](=O)[O-])c1	none
CCOc1ccc(CNC(=O)c2cccc(NC(=O)C3=C(C)OCCS3)c2)cc1	none | GRK2 CP1 inactive | Aptamer quench SP inactive
CN(Cc1ccccc1)Cc1nc2c(c(=O)n(C)c(=O)n2C)n1CCc1ccccc1	none | GRK2 CP1 inactive | Aptamer quench SP inactive
CCc1noc(C)c1C(=O)Nc1nnc(C(CC)CC)s1	none

From PubChem BioAssay
